Data as given in PubChem BioAssay AID1159580 (chemical genetic matrix, 2015).
Out of some 5,500 compounds screened, about 2,000 (36%) were called active. About 18% were inconclusive and are not listed. No stated cut-off is given here; in the data, active means normalized growth mostly below about 0.91 (no sharp cut-off); inconclusive means no clear call, values can overlap the other calls; inactive means mostly above about 0.92. Some of the results follow.

Test: chemical genetic growth profiling, strain panel (AID 1159580);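 further: tested at 20 µM; growth read once vehicle control cultures reached saturation at 30 °C; 1 = growth at the plate median or of vehicle wells; lower values mean less growth of the strain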
Conditions: S. cerevisiae deletion strains, growth OD
[1] = locus YAL013W, strain DEP1, hits give low values
[2] = locus YBR229C, strain ROT2, hits give low values
[3] = locus YDL101C, strain DUN1, hits give low values
[4] = locus YDL134C, strain PPH21, hits give low values
[5] = locus YDR150W, strain NUM1, hits give low values
[6] = locus YEL061C, strain CIN8, hits give low values
[7] = locus YGR078C, strain PAC10, hits give low values
[8] = locus YHR030C, strain SLT2, hits give low values
[9] = locus YHR087W, strain rtc3, hits give low values
[10] = locus YJR043C, strain POL32, hits give low values
[11] = locus YJR075W, strain HOC1, hits give low values
[12] = locus YLR039C, strain RIC1, hits give low values
[13] = locus YLR058C, strain SHM2 (second series), hits give low values
[14] = locus YLR085C, strain ARP6, hits give low values
[15] = locus YLR262C, strain YPT6, hits give low values
[16] = locus YML094W, strain GIM5, hits give low values
[17] = locus YMR219W, strain ESC1, hits give low values
[18] = locus YMR263W, strain SAP30, hits give low values
[19] = locus YNL153C, strain GIM3, hits give low values
[20] = locus YNL298W, strain CLA4 (second series), hits give low values
[21] = locus YNL322C, strain KRE1, hits give low values
[22] = locus YNR030W, strain Alg12, hits give low values
[23] = locus YPL055C, strain LGE1, hits give low values
[24] = locus YPL241C, strain CIN2, hits give low values
[25] = locus YPR135W, strain CTF4, hits give low values
[26] = locus YAL040C, strain CLN3, hits give low values
[27] = locus YCL061C, strain MRC1 (second series), hits give low values
[28] = locus YDR363W, strain ESC2, hits give low values
[29] = locus YER002W, strain NOP16, hits give low values
[30] = locus YNL197C, strain WHI3, hits give low values
[31] = locus YNL224C, strain SQS1, hits give low values
[32] = locus YOR083W, strain WHI5 (second series), hits give low values

Measured: normalized growth

CC1C(c2ccccc2)OCCN1CN1C(=O)c2ccccc2C1=O (configuration not stated)
inactive: [1] 1.02 | [2] 0.985 | [3] 1.01 | [4] 1.01 | [5] 0.99 | [6] 0.98 | [7] 1.01 | [8] 1.02 | [9] 0.993 | [10] 1.01 | [11] 0.98 | locus YKL190W, strain CNB1, hits give low values 0.987 | [12] 1.05 | [13] 1 | [14] 0.969 | [15] 1.07 | [16] 0.975 | [17] 0.996 | [18] 0.991 | [19] 0.992 | [20] 1 | [21] 0.993 | [22] 1.01 | [23] 0.991 | [24] 0.98 | [25] 1.06

CCCCCCCC/C=C\CCCCCCCC(=O)NCCO
inactive: [1] 1.01 | [26] 1.01 | [27] 1 | [5] 1 | [28] 0.974 | [29] 1.02 | [11] 1 | [18] 0.994 | [19] 0.981 | locus YNL175C, strain NOP13, hits give low values 0.963 | [30] 0.989 | [31] 1 | [21] 0.978 | [32] 0.999

CCCCCCCCCCCCCCCC(=O)NCCO
active: [31] 0.823
inactive: [26] 1.02 | [27] 1.01 | [28] 1.02 | [29] 1.01 | [11] 1.01 | locus YMR307W, strain GAS1, hits give low values 1 | [30] 1.03 | [32] 1.02 | [23] 1.02 | [24] 0.999

CCCCCCNC(=O)NCCCCCC
inactive: [1] 0.958 | [2] 0.931 | [3] 0.983 | [4] 0.925 | [5] 0.931 | [6] 0.939 | [7] 0.933 | [8] 0.858 | [9] 0.955 | [10] 0.942 | [11] 0.894 | [14] 0.881 | [16] 0.991 | [18] 0.98 | [19] 0.986 | [20] 0.991 | [22] 0.918 | locus YOL006C, strain TOP1, hits give low values 0.858 | [23] 0.959 | [24] 0.982 | [25] 0.824
active: [12] 0.76 | [13] 0.933 | [15] 0.723 | [17] 0.924 | [21] 0.914
